In the library only some 4.5% were active in any assay of this set; here they are far more common.
TPT1 inhibitor: inhibitors of Candida albicans tRNA 2'-phosphotransferase TPT1; 300,000 tested, 0.81% active; AID 1962; inhibition, % at 5 µM; recombinant caTPT1, FP RNA substrate dephosphorylation;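 active means inhibition above the mean of all tested compounds plus 3 SD, set per screening campaign, cut at about 24% in these data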;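 further: plate controls were DMSO alone for no effect and ferristatin control at 100 nM for full effect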
dFosB activator: enhances mouse delta FosB homodimer DNA binding; P13346; purified delta FosB, TAMRA-CDK5 oligo fluorescence polarization; percent of positive-control signal above neutral wells; activation, % at 25 µM; 340,000 tested, 0.99% active; AID 493131;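 active means mean activation above about 17%, with every replicate also reaching it, limit read from the data, passing the limit was not always enough; inconclusive means only one of the two conditions met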
Target sequence (P13346 whole entry, looked up): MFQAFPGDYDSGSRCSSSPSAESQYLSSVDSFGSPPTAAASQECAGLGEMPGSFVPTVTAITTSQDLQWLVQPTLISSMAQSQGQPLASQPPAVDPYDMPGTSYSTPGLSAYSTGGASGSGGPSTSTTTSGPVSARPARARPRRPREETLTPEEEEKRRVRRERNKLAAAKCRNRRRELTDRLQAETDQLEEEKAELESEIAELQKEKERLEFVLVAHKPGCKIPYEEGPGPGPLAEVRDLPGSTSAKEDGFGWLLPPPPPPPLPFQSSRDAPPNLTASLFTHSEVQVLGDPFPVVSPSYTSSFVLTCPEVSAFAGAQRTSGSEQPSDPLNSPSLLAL
ZTA counter: blocks Epstein-Barr virus ZTA, an EBNA-1 counter-screen | 320,000 tested, 0.15% active | inhibition, % at 11 µM | P03206 | ZTA-DNA binding, fluorescence polarization; in the data active means inhibition above about 33%
Target sequence (P03206 whole entry, looked up): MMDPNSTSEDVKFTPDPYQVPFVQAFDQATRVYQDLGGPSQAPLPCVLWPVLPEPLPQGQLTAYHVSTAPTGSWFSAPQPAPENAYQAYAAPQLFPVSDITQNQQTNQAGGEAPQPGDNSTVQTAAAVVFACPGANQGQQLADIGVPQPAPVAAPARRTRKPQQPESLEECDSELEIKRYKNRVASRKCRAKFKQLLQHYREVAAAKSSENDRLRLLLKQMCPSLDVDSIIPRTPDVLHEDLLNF
EBNA-1 inh: blocks EBNA-1 binding to DNA; EBNA-1 DNA binding, fluorescence polarization; inhibition, % at 14.8 µM; 300,000 tested, 0.34% active; AID 1950; in the data active means inhibition above about 28%
Rpn11 inh: inhibitors of human proteasome Rpn11. AID 588493. inhibition, % at 20 µM. 360,000 tested, 0.59% active. human 26S proteasome, Ub4-pepOG fluorescence polarization; 20S core pre-blocked with epoxomicin. O00487;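 active means inhibition at 20 µM, scaled to each plate's controls, above about 33%, limit read from the data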
NR3A LBD binder: modulators (binders) of human NR3A ligand-binding domain; AID 1259313; NR3A LBD differential scanning fluorimetry, Tm shift; 0% = protein alone, 100% = glycine-bound protein; Tm shift relative to glycine control, % at 25 µM; 340,000 tested, 2.5% active;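 active means melting temperature shift of at least 10% of the positive control shift, at one fixed dose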
Starred values were filed as active, the others as inactive; ? = inconclusive; . = no result shown.

SMILES	TPT1 inhibitor	dFosB activator	ZTA counter	EBNA-1 inh	Rpn11 inh	NR3A LBD binder
COc1ccccc1C(=O)Nc1ccc2ccccc2c1	-4.3	-3.5	-8.6	-5.8	3.1	-3.7
Nc1c(S(=O)(=O)c2ccccc2)c2nc3ccccc3nc2n1/N=C/c1ccco1	17.2	-18.0	5.3	3.9	28.7	12.7*
CCc1nc(Nc2cccc(O)c2)c2oc3ccccc3c2n1	.	5.1	.	.	-6.5	21.1*
CC1(C)Cc2c(sc(NC(=O)c3ccccc3)c2C(=O)O)CO1	-1.6	-1.1	16.1	4.7	-2.5	10.1*
O=C(CCNS(=O)(=O)c1ccccc1)N1CCN(c2ccccc2F)CC1	-3.3	-9.9	-7.7	5.9	2.9	-1.1
O=C(Nc1ccccc1N1CCOCC1)c1ccc(Cl)c(S(=O)(=O)N2CCCC2)c1	.	-0.3	6.2	.	-6.4	4.6
O=S(=O)(Nc1ncnc2sc3c(c12)CCC3)c1cc(F)ccc1F	1.6	-5.0	2.7	-3.6	4.1	-2.1
C/C(=N\Nc1cc(C)nc(-c2ccccc2O)n1)c1ccccc1	-3.2	0.6	5.6	-13.5	-3.2	13.9*
CCOc1ccc(-c2cnc(NCc3cccc4ccccc34)n2CCOC)cc1	-2.2	7.7	13.2	-3.7	6.8	-1.2
Cc1ccc(OCC(=O)N/N=C\c2ccncc2)c(C)c1	-3.1	-2.4	1.3	-13.8	3.8	-0.7
O=C(NNS(=O)(=O)c1ccc(F)cc1)c1cc2ccccc2cc1O	-0.6	-6.7	18.6	6.9	6.0	-2.5
O=C(NC(=S)Nc1nc(-c2ccccc2)cs1)c1cncc(Br)c1	-3.3	-2.9	2.1	4.4	-1.7	30.9*
CCOC(=O)c1ccc(NC(=O)c2nc[nH]c2C(=O)NCCNC(=O)c2[nH]cnc2C(=O)Nc2ccc(C(=O)OCC)cc2)cc1	.	-2.1	.	.	8.7	14.9*
COc1ccc(-n2nc(C(=O)NCC(=O)NCc3ccc(F)cc3)c3ccccc3c2=O)cc1OC	-3.0	125.8*	10.6	-11.3	9.6	1.4
Cc1cc(-n2c(SCC(=O)NCCC3=CCCCC3)nc3n[nH]c(C)c3c2=N)ccc1Cl	-3.2	0.3	-7.2	-1.8	2.6	-5.8
NS(=O)(=O)c1ccc(Nc2nc(-c3ccc(O)cc3)cs2)cc1	-4.6	-10.9	5.2	9.2	-4.9	3.5
CCc1nnc(NS(=O)(=O)c2ccc(NCc3cc(Cl)cc(Cl)c3O)cc2)s1	0.0	-11.5	1.0	18.2	-1.2	-3.8
CC(=O)c1cccc(OCC(=O)N(Cc2ccco2)c2c(N)n(Cc3ccccc3)c(=O)[nH]c2=O)c1	.	-2.5	-4.3	.	.	-0.2
O=C(Nc1ccc(Cl)cc1)N(C1=NCCC1)c1ccc(OC(F)F)cc1	-2.3	-0.7	4.6	-4.6	5.4	22.6*
Cc1ccccc1NC(=O)CSc1nc(N)c2c3c(sc2n1)CSC(C)(C)C3	-0.3	-16.2	6.4	-7.1	4.7	4.9
Cc1cc(NC(=S)Nc2ccc(C)c(Cl)c2)n[nH]1	-3.0	-3.2	4.6	6.6	0.6	-6.0
COc1ccc(C(=O)Sc2nncc3ccccc23)cc1	-0.2	5.1	-6.3	-0.8	-3.0	13.0*
COc1ccc(-c2ccnc(SCC(=O)c3ccc(Br)cc3)n2)cc1	2.4	-2.5	-0.9	-13.2	-1.6	25.7*
O=C(N1CCN(Cc2ccc3c(c2)OCO3)CC1)C(Cl)(Cl)Cl	-2.8	-6.6	6.2	9.2	0.6	-0.2
CC(C)=CCC[C@](C)(O)C1CC[C@]2(C)C1C(O)CC1[C@@]3(C)CCC(O)C(C)(C)C3C(O[C@@H]3OC(CO)C(O)C(O)C3O[C@@H]3OC(C)C(O)C(O)C3O)C[C@]12C (stereo not given in full)	.	-5.2	.	.	-5.5	10.1*
SMILES	TPT1 inhibitor	dFosB activator	ZTA counter	EBNA-1 inh	Rpn11 inh	NR3A LBD binder
O=C(Nc1cccc(F)c1)Nc1ccc2c(c1)C(=O)OC2	-3.5	7.1	-0.5	5.2	3.4	13.7*
Cc1cc(C)cc(N(CC(=O)NCc2ccc(F)cc2)C(=O)c2snc(C(N)=O)c2N)c1	1.7	-3.1	17.0	13.0	3.7	11.4*
Cc1cc(C)c2nc(NC(=O)[C@@H](NC(=O)c3cccc(S(=O)(=O)N4CCOCC4)c3)C(C)C)sc2c1	2.9	0.2	-9.8	-12.9	9.7	34.3*
O=C(CSc1ccccc1)Nc1nnc(COc2ccc(Cl)cc2)s1	1.9	-7.9	-1.1	2.4	5.3	14.2*
O=C(Cc1cccc(NC(=O)C2CCCN(C(=O)C3CCCC3)C2)c1)Nc1cccc(C(=O)N2CCOCC2)c1 (stereo not given)	.	-4.6	.	.	0.8	5.2
COc1ccc2[nH]c(C(=O)N/N=C/c3ccc(O)cc3O)cc2c1	.	-1.5	.	.	6.1	13.3*
Nc1cc2c(cc1Br)-c1ccccc1C2=NO	.	-8.5	.	.	-2.4	30.8*
N#Cc1c(N)nc2c3c(sc(=N)c2c1N)NC(=O)CC3c1ccccc1 (stereo not given)	13.7	11.2	-8.8	-7.9	7.9	-3.2
CNC(=O)c1cc(S(=O)(=O)Nc2ccc(C)cc2C)ccc1C	-0.5	-3.4	-11.4	-3.2	-6.0	14.1*
CC1Sc2ccc(S(=O)(=O)N3CCC(C(=O)N4CCN(C)CC4)CC3)cc2NC1=O (stereo not given)	-0.6	-6.5	-2.6	4.0	11.1	-1.2
Cc1ccc(N2C(=O)c3ccccc3NC2(C(=O)O)c2ccccc2)cc1Cl (stereo not given)	-2.2	-5.0	-9.6	4.8	1.1	-0.5
CCOc1ccc(N2CC(NC(=O)c3ccc4ccccc4c3)CC2=O)cc1 (stereo not given)	-1.0	-6.6	11.7	-0.4	-2.1	1.2
O=C(Nc1cc([N+](=O)[O-])ccc1O)c1cccc(C(=O)Nc2cc([N+](=O)[O-])ccc2O)c1	-3.8	-8.3	7.3	0.7	-6.5	24.7*
COc1ccc(/C=C2\SC(=S)N(CCC(=O)Nc3cccc(O)c3)C2=O)cc1	.	24.7*	.	.	-4.1	35.0*
Cc1ccc(NC(=O)/C(=C\c2cccc([N+](=O)[O-])c2)NC(=O)c2cccs2)cc1	-2.6	11.1	19.5	8.5	1.7	0.8
CCOc1ccc(NC(=O)COC(=O)CCC(=O)c2cccs2)cc1	.	-1.9	-2.1	.	-0.6	-17.8
Nc1c(C(=O)NCc2ccc3c(c2)OCO3)nnn1Cc1ccc(Br)cc1	3.1	20.2*	-8.4	13.6	3.2	0.5
C[C@H](CO)N1C[C@H](C)[C@@H](CN(C)C(=O)Nc2ccccc2)Oc2c(NC(=O)Nc3ccc(C(F)(F)F)cc3)cccc2C1=O	.	-5.0	.	.	5.3	28.3*
CCOC1(c2ccccc2)CC1C(=O)N/N=C/c1cccc([N+](=O)[O-])c1 (stereo not given)	-3.2	-16.5	15.8	4.7	-3.9	1.0
CCN(CC)CCCN1CC(O)=C(c2nc3ccccc3s2)C1=N	-1.4	-10.7	12.7	-8.2	1.9	17.8*
Cc1ccccc1Nc1ccc([N+](=O)[O-])cn1	.	1.8	.	.	-6.5	0.1
